# Bioassay records (PubChem BioAssay)
# Most compounds without a hit are left out; they make up all but 6% or so of the library.
# D1 agonist: human D1 receptor agonism; activation, % at 2 µM; HEK293 T-REx D1 cells, calcium flux, agonist mode; P21728; AID 504660; 360,000 tested, 1% active; in the data active means activation above about 30%
# Target sequence (P21728 whole entry, looked up): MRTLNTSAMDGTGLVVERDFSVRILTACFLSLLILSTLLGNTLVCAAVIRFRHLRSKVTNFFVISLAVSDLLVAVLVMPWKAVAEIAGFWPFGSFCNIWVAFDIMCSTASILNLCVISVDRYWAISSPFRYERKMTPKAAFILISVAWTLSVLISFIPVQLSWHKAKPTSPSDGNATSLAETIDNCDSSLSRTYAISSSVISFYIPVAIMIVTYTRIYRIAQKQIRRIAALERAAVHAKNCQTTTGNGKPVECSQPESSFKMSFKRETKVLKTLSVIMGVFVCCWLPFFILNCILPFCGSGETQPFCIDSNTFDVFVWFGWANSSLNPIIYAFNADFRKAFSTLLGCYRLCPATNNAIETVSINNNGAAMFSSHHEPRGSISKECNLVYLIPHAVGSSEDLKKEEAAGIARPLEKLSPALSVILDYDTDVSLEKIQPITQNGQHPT
#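 Tetracycline-induced HEK293 TREx D1 cells, force-coupled to calcium signalling, were dye-loaded with a no-wash calcium kit. Compound was pin-added after a 10 s baseline. Fluorescence was read kinetically at 1 cycle/s for 180 s, with calcium rises flagged as agonism.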
# DRD3 antagonist: D3 dopamine receptor (human) antagonism. P35462. D3R cells, DiscoveRx beta-arrestin luminescence, antagonist mode; hits give low values. max response, negative = inhibition, %. 360,000 tested, 2.5% active; in the data active means max response below about -50%
#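 Cells plated overnight at 1500 cells/well, then exposed to library compounds with dopamine controls for 90 minutes at 37 degrees C. DiscoveRx reagent added for 30–60 minutes at room temperature; luminescence read, quantitative HTS format.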
# D3 ag: D3 dopamine receptor (human) agonism | D3R DiscoveRx beta-arrestin cells, luminescence, 90 min | max activation, % | 410,000 tested, 0.58% active; in the data active means max activation above about 30%
#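 Cells at 1500/well, incubated overnight, then treated with pinned compounds (dopamine as control) for 90 min at 37 degrees C. DiscoveRx reagent added for 30 - 60 minutes at room temperature; luminescence read.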
# D1 PAM: potentiators of human D1 dopamine receptor. HEK293 TREx D1 cells, calcium flux, dopamine EC20 potentiation. P21728. 360,000 tested, 0.036% active. AID 504651. potentiation, % at 10 µM; in the data active means potentiation above about 30%
# D1 antagonist: human D1 dopamine receptor antagonism | 360,000 tested, 3.2% active | P21728 | HEK293 TREx D1 cells, calcium flux, dopamine EC80; hits give low values | activity change, negative = inhibition, % at 10 µM; in the data active means activity change below about -30%
#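 Inducible Hek293 Trex D1 cells (tetracycline, overnight, 30 C). Calcium dye 30–90 min RT. Antagonist mode: EC80 dopamine added after 180 s compound read.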
# Hits are given with their value; n = inactive; u = inconclusive; x = not tested or not shown; ! = not active in a repeat.
SMILES,D1 agonist,DRD3 antagonist,D3 ag,D1 PAM,D1 antagonist
CCN(CC)CCCNC(=O)c1ccc2c(c1)N(Cc1c(F)cccc1Cl)C(=O)c1ccccc1S2,45,x,n,n,n
O=C(Nc1ncccc1O)c1ccc(Cl)c(S(=O)(=O)N2CCCC2)c1,x,u,n,x,x
c1ccc(COc2ccc(CN3CCN(c4ccccn4)CC3)cc2)cc1,n,n,50.9,n,n
CCc1cc2c(=O)[nH]c(Cc3ccccc3)nc2s1,n,n,n,n,n
CC(C)(C)c1ccc(C2C(C(=O)c3ccco3)=C(O)C(=O)N2CC2CCCO2)cc1 (stereo not drawn),n,n,n,n,n
O=S(=O)(O)NC1CCCCC1,x,x,n,x,x
O=C(c1ccc([N+](=O)[O-])cc1)N1CCc2ccccc21,x,-55,n,x,x
CCOc1ccc(CCNC(=O)c2cccc(-n3cnnn3)c2)cc1OCC,n,n,n,n,-31
O=C(/C=C/c1cccnc1)c1ccc([N+](=O)[O-])cc1,n,n,n,n,n
NC(=O)Cn1c(=O)n(CCCCCC(=O)NCc2ccccc2)c(=O)c2sccc21,n,x,n,n,-38.7
COc1ccc2nc3oc(C(=O)NCc4ccccc4OC)cc3cc2c1,n,x,n,n,n
O=C(Nc1ccc2c(c1)C(=O)NC2=O)c1ccc(Cl)s1,n,n,n,n,n
O=C(CSc1nnc(-c2cccnc2)n1-c1ccccc1)Nc1ccccn1,n,n,n,n,n
O=C(CCCc1ccccc1)NCCCN1CCOCC1,n,n,n,n,n
O=C(c1cccc(F)c1)N1CCC(N2CCCCCC2)CC1,n,-73.6,n,n,n
O=C(COC(=O)CCS(=O)(=O)c1ccccc1)Nc1cc(S(=O)(=O)N2CCCCC2)ccc1Cl,n,n,n,n,n
COc1cccc(CN2CCN(C(=O)c3ccc(-c4ccccc4)cc3)CC2)c1OC,n,n,n,n,-37
COc1ccc(CNC(=O)C(=O)NCC(c2cccs2)S(=O)(=O)c2ccc(C)cc2)cc1 (stereo not drawn),n,x,n,n,x
COc1ccc(C(=O)O)cc1NC(=S)NC(=O)CSc1ccc(Cl)cc1,n,n,n,n,-74
Cc1cc(C=C2C(=O)c3ccccc3C2=O)c(C)n1-c1ccc(C(=O)O)cc1,n,n,n,n,n
CCc1ccccc1NC(=O)Nc1cc(C(=O)NCc2ccc(C)cc2)ccc1N1CCCC1,n,x,n,n,n
COc1ccc(-n2nc3c(N4CCCC(C(=O)NCCc5ccc(C)cc5)C4)nnc(C)c3c2C)cc1 (stereo not drawn),n,x,n,n,n
CC(=O)C1=C(c2ccccc2)N(C(C)=O)n2c(nnc2C2CCCCC2)S1,n,x,n,n,x
Cc1cccc(CNC(=O)c2ccc3nc(Cc4ccccc4)oc3c2)c1,31.0,x,n,n,-31.4
Cc1ccccc1N1CCN(C2CCCN(C(=O)CN3CCCC3=O)C2)CC1 (stereo not drawn),n,n,n,n,n
SMILES,D1 agonist,DRD3 antagonist,D3 ag,D1 PAM,D1 antagonist
CCc1ccc(NCc2cccn2-c2nnc(N3CCCCCC3)s2)cc1,n,x,n,n,-31
Cc1ccc(C2C=C(c3ccc(F)cc3)Nc3nc(CCCO)nn32)cc1 (stereo not drawn),n,x,n,n,n
O=c1[nH]c2cc3ccccc3cc2nc1-c1nnnn1C1CCCC1,x,-68,n,x,x
OCC1(Cc2ccccc2)CCN(Cc2ccc(C(F)(F)F)cc2)CC1,n,n,n,n,n
CCOC(=O)Cn1cc(/C=C(/C#N)C(=O)NC(C)C)c2ccccc21,n,n,n,n,-33.4
Cc1cc(C)cc(N(CC(=O)NC2CCCC2)C(=O)CCC(=O)Nc2nc(C)cs2)c1,57.5,n,n,n,n
COC(=O)c1[nH]c2ccccc2c1NC(=O)CN1CCN(C(=O)c2ccco2)CC1,n,-52,31,n,n
CC1(C(=O)NCc2ccccc2Br)CCN1C(=O)C1(c2ccc(Cl)cc2)CC1 (stereo not drawn),x,n,n,x,x
Clc1ccc2c(c1)C(N1CCNCC1)Cc1ccccc1S2 (stereo not drawn),n,-55.6,n,n,-86.4
CC(Sc1nnc(C2CC2)n1C)C(=O)Nc1ccc(N2CCOCC2)cc1 (stereo not drawn),n,n,n,n,n
CC(CCc1ccc(O)cc1)NC1c2ccccc2-c2ccccc21 (stereo not drawn),n,n,n,n,n
CC(C)C[C@H](NC(=O)c1nc[nH]c1C(=O)N[C@@H](CC(C)C)C(=O)OC(C)(C)C)C(=O)OC(C)(C)C,n,-54.8,n,n,n
CCOC(=O)c1cnc2cc(C(F)(F)F)ccc2c1Nc1ccc(F)cc1F,n,x,n,n,n
CCn1c2ccccc2c2cc(NC(=O)COC(=O)c3cc(OC)c(OC)cc3OC)ccc21,n,n,54.2,n,n
Cc1nnc(N2CCN(c3ccccc3)CC2)c2c1nnn2Cc1ccc(F)cc1,n,x,n,n,n
O=S(=O)(O)c1ccc(O)cc1,x,x,n,x,x
Cc1ccccc1NC(=O)/C(C#N)=C/c1ccc(-c2ccc(Cl)c(C(=O)O)c2)o1,n,-66,n,n,n
CNCCOc1ccccc1-c1ccccc1,n,u,n,n,n
CC(C)c1ccc(NC(=O)Nc2nc(C(N)C3CCCCC3)cs2)cc1 (stereo not drawn),x,n,n,x,x
CN(C(=S)NC(=O)/C=C/c1ccc(F)cc1)C1CCCCC1,n,n,n,n,n
CCc1ccc(NCc2cc3cc4c(cc3n(CC(=O)Nc3ccccc3Cl)c2=O)OCO4)cc1,65.5,x,n,n,n
COC(=O)c1ccc(C23CC4(C2)[C@H](CN(Cc2cccnc2)[C@@H]4c2ccccc2)C3c2ccccc2)cc1 (stereo partly drawn),n,n,47.1,n,n
CC(=O)Nc1ccc(S(=O)(=O)N2CCC(c3nnc(-c4ccc(C)cc4)o3)CC2)cc1,n,n,n,n,-33
COc1ccc(/C=C(\C#N)c2nc(-c3cc(Cl)ccc3OC)cs2)cc1,n,x,n,n,n
COc1ccccc1CNC(=O)c1ccc(CS(=O)(=O)c2ccccc2C)o1,31.2!,n,n,n,-38.2!
COc1ccc(-c2cc([N+](=O)[O-])ccc2OCC(=O)N(C)CC(=O)Nc2ccc(C)cc2)cc1,n,u,n,n,n
Cc1ccc(-n2nc3c(c2NC(=O)c2ccc4c(c2)OCO4)CS(=O)(=O)C3)cc1,n,n,n,n,n
Cc1ccc(NC(=O)N2CCN3CCCCC3C2)cc1C (stereo not drawn),n,x,n,n,-35.5
C[C@H](CO)N1C[C@H](C)[C@@H](CN(C)Cc2ccncc2)OCc2cnnn2CCCC1=O,x,n,n,x,x
COc1ccc(OCc2nnc(SC(C)C(=O)Nc3ccc(N4CCOCC4)cc3)n2C)cc1 (stereo not drawn),x,-77,n,x,x
